Data from the supplement of paper PMC4840960.
± gives the standard deviation of the averaged measurements.

Tested on: E18 rat cortical neuron-glia co-culture
Assay: fiber score / MBP score (myelination specific beyond OL differentiation) (ratio); higher = more myelination-specific MBP alignment
Conditions: 1 µM; treatment time: 8 days (DIV5-DIV13)
Method in brief: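 The measure is the ratio of fiber score to MBP score, where fiber score is continuous MBP fiber length per Olig2+ nucleus and MBP score is thresholded MBP area × intensity per Olig2+ nucleus. Primary E18 rat cortical co-cultures received library compounds at 1 or 5 µM in myelination medium from DIV5 to DIV13, then were fixed in 4 % paraformaldehyde and stained for MBP, Olig2 and DAPI before analysis of four 10X fields per well in duplicate wells.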

SMILES | fiber score / MBP score
NC1CCN(c2nc3c(cc2F)c(=O)c(C(=O)O)cn3-c2ccc(F)cc2F)C1 (stereo not drawn) [Tosufloxacin] | 0.855
COc1cc2c(cc1OC)C(=O)C(CC1CCN(Cc3ccccc3)CC1)C2 (stereo not drawn) [Donepezil] | 0.462
CCCCN1CCCC1CNC(=O)c1cc(C#N)c2ccccc2c1OC (stereo not drawn) [Nafadotride] | 0.516
NNC(=O)c1ccncc1 [Isoniazid] | 0.85
O=C1c2cccc3c2[C@H](CCC3)CN1[C@@H]1CN2CCC1CC2 [Palonosetron] | 0.728
C=C1/C(=C\C=C2/CCC[C@]3(C)[C@@H]([C@H](C)CCCC(C)(C)O)CC[C@@H]23)C[C@@H](O)C[C@@H]1O [Calcitriol] | 0.737
CCCCNc1cc(C(=O)O)cc(S(N)(=O)=O)c1Oc1ccccc1 [Bumetanide] | 0.846
CO[C@H]1/C=C/O[C@@]2(C)Oc3c(C)c(O)c4c(c3C2=O)C2=NC3(CCN(CC(C)C)CC3)NC2=C(NC(=O)/C(C)=C\C=C\[C@H](C)[C@H](O)[C@@H](C)[C@@H](O)[C@@H](C)[C@H](OC(C)=O)[C@@H]1C)C4=O [Rifabutin] | 0.967 ± 0.41
CCC(=O)NS(=O)(=O)c1ccc(-c2c(-c3ccccc3)noc2C)cc1 [Parecoxib] | 0.57
CC(=O)NS(=O)(=O)c1ccc(N)cc1 [Sulfacetamide] | 0.746
CCN(CC)CCNC(=O)c1ccc(N)cc1 [Procainamide] | 0.82
CN1C(C(=O)Nc2ccccn2)=C(O)c2ccccc2S1(=O)=O [Piroxicam] | 0.787
c1ccc2[nH]c(-c3cscn3)nc2c1 [Thiabendazole] | 1.05
Nc1c2c(nc3c1CCC3)CCCC2 [Amiridine] | 0.702
CC(N/C(=N\C#N)Nc1ccncc1)C(C)(C)C (stereo not drawn) [Pinacidil] | 0.981
CN(C)CCc1c[nH]c2ccc(Cn3cncn3)cc12 [Rizatriptan] | 0.516
C[C@H]1C[C@@H]2[C@H]([C@@H](O)C[C@@]3(C)[C@H]2CC[C@]3(O)C(=O)CO)[C@@]2(C)C=CC(=O)C=C12 [Methylprednisolone] | 0.918
C/C(=C\C(=O)OCCCCCCCCC(=O)O)C[C@@H]1OC[C@H](C[C@@H]2O[C@H]2[C@@H](C)[C@H](C)O)[C@@H](O)[C@H]1O [Mupirocin] | 0.423
NS(=O)(=O)c1cc(C2(O)NC(=O)c3ccccc32)ccc1Cl (stereo not drawn) [Chlorthalidone] | 1.29
N=C(N)N [Guanidine] | 0.765

SMILES | fiber score / MBP score
CC(C)Cc1ccc(C(C)C(=O)O)cc1 (stereo not drawn) [Ibuprofen] | 0.67
CN1CCc2cc(Cl)c(O)cc2C(c2ccccc2)C1 (stereo not drawn) | 0.959
Cc1nccn1CC1CCc2c(c3ccccc3n2C)C1=O (stereo not drawn) [Ondansetron] | 0.73 ± 0.022
Nc1nc2ccc(OC(F)(F)F)cc2s1 [Riluzole] | 0.879
COc1cc(C)c(/C=C/C(C)=C/C=C/C(C)=C/C(=O)O)c(C)c1C [Acitretin] | 1.04
CCCNC(=O)NS(=O)(=O)c1ccc(Cl)cc1 [Chlorpropamide] | 0.614
CC(=O)OCC(=O)[C@@]12OC3(CCCC3)O[C@@H]1C[C@H]1[C@@H]3CCC4=CC(=O)C=C[C@]4(C)[C@@]3(F)[C@@H](O)C[C@@]12C [Amcinonide] | 0.868
CN(CCO)CC(O)Cn1cnc2c1c(=O)n(C)c(=O)n2C (stereo not drawn) [Jupal] | 0.827
O=C(O)/C=C/c1ccc(Cn2ccnc2)cc1 [Ozagrel] | 0.768
CCC(C)(C)C(=O)O[C@H]1C[C@@H](C)C=C2C=C[C@H](C)[C@H](CC[C@@H]3C[C@@H](O)CC(=O)O3)[C@H]21 [Simvastatin] | 1.17
CC1Cc2ccccc2N1NC(=O)c1ccc(Cl)c(S(N)(=O)=O)c1 (stereo not drawn) [Indapamide] | 0.911
CCN(CC)CCOC(=O)c1ccc(N)cc1 [Procaine] | 1.09
CC1(C)O[C@@H]2C[C@H]3[C@@H]4CCC5=CC(=O)C=C[C@]5(C)[C@@]4(F)[C@@H](O)C[C@]3(C)[C@]2(C(=O)CO)O1 [Triamcinolone Acetonide] | 1.37
CCCC(=O)Nc1ccc(OCC(O)CNC(C)C)c(C(C)=O)c1 (stereo not drawn) [Acebutolol] | 0.757
CC(=O)OCC(=O)NCCCOc1cccc(CN2CCCCC2)c1 [Roxatidine acetate] | 0.727
CCOC(=O)[C@H](CCc1ccccc1)N[C@@H](C)C(=O)N1[C@H](C(=O)O)C[C@@H]2CCC[C@@H]21 [Ramipril] | 0.635 ± 0.29
CN(C)CCOC(C)(c1ccccc1)c1ccccn1 (stereo not drawn) [Doxylamine] | 0.674
CCn1cc(C(=O)O)c(=O)c2ccc(C)nc21 [Nalidixic Acid] | 0.966
C#C[C@]1(O)CC[C@H]2[C@@H]3CCC4=Cc5oncc5C[C@]4(C)[C@H]3CC[C@@]21C [Danazol] | 0.577

Same assay, conditions: 5 µM; treatment time: 8 days (DIV5-DIV13)

SMILES | fiber score / MBP score
NC1CCN(c2nc3c(cc2F)c(=O)c(C(=O)O)cn3-c2ccc(F)cc2F)C1 (stereo not drawn) [Tosufloxacin] | 0.665
COc1cc2c(cc1OC)C(=O)C(CC1CCN(Cc3ccccc3)CC1)C2 (stereo not drawn) [Donepezil] | 0.277
CCCCN1CCCC1CNC(=O)c1cc(C#N)c2ccccc2c1OC (stereo not drawn) [Nafadotride] | 0.414
NNC(=O)c1ccncc1 [Isoniazid] | 0.914
O=C1c2cccc3c2[C@H](CCC3)CN1[C@@H]1CN2CCC1CC2 [Palonosetron] | 0.587
C=C1/C(=C\C=C2/CCC[C@]3(C)[C@@H]([C@H](C)CCCC(C)(C)O)CC[C@@H]23)C[C@@H](O)C[C@@H]1O [Calcitriol] | 0.531
CCCCNc1cc(C(=O)O)cc(S(N)(=O)=O)c1Oc1ccccc1 [Bumetanide] | 0.859
CO[C@H]1/C=C/O[C@@]2(C)Oc3c(C)c(O)c4c(c3C2=O)C2=NC3(CCN(CC(C)C)CC3)NC2=C(NC(=O)/C(C)=C\C=C\[C@H](C)[C@H](O)[C@@H](C)[C@@H](O)[C@@H](C)[C@H](OC(C)=O)[C@@H]1C)C4=O [Rifabutin] | 0.734 ± 0.12
CCC(=O)NS(=O)(=O)c1ccc(-c2c(-c3ccccc3)noc2C)cc1 [Parecoxib] | 1.01
CC(=O)NS(=O)(=O)c1ccc(N)cc1 [Sulfacetamide] | 1.2
CCN(CC)CCNC(=O)c1ccc(N)cc1 [Procainamide] | 1.19
CN1C(C(=O)Nc2ccccn2)=C(O)c2ccccc2S1(=O)=O [Piroxicam] | 1.04
c1ccc2[nH]c(-c3cscn3)nc2c1 [Thiabendazole] | 0.885
Nc1c2c(nc3c1CCC3)CCCC2 [Amiridine] | 0.8
CC(N/C(=N\C#N)Nc1ccncc1)C(C)(C)C (stereo not drawn) [Pinacidil] | 0.451
CN(C)CCc1c[nH]c2ccc(Cn3cncn3)cc12 [Rizatriptan] | 0.414
C[C@H]1C[C@@H]2[C@H]([C@@H](O)C[C@@]3(C)[C@H]2CC[C@]3(O)C(=O)CO)[C@@]2(C)C=CC(=O)C=C12 [Methylprednisolone] | 1.01
C/C(=C\C(=O)OCCCCCCCCC(=O)O)C[C@@H]1OC[C@H](C[C@@H]2O[C@H]2[C@@H](C)[C@H](C)O)[C@@H](O)[C@H]1O [Mupirocin] | 0.41
NS(=O)(=O)c1cc(C2(O)NC(=O)c3ccccc32)ccc1Cl (stereo not drawn) [Chlorthalidone] | 1.09
N=C(N)N [Guanidine] | 0.71

SMILES | fiber score / MBP score
CC(C)Cc1ccc(C(C)C(=O)O)cc1 (stereo not drawn) [Ibuprofen] | 0.833
CN1CCc2cc(Cl)c(O)cc2C(c2ccccc2)C1 (stereo not drawn) | 0.975
Cc1nccn1CC1CCc2c(c3ccccc3n2C)C1=O (stereo not drawn) [Ondansetron] | 0.404 ± 0.053
Nc1nc2ccc(OC(F)(F)F)cc2s1 [Riluzole] | 0.478
COc1cc(C)c(/C=C/C(C)=C/C=C/C(C)=C/C(=O)O)c(C)c1C [Acitretin] | 1.45
CCCNC(=O)NS(=O)(=O)c1ccc(Cl)cc1 [Chlorpropamide] | 1.05
CC(=O)OCC(=O)[C@@]12OC3(CCCC3)O[C@@H]1C[C@H]1[C@@H]3CCC4=CC(=O)C=C[C@]4(C)[C@@]3(F)[C@@H](O)C[C@@]12C [Amcinonide] | 0.784
CN(CCO)CC(O)Cn1cnc2c1c(=O)n(C)c(=O)n2C (stereo not drawn) [Jupal] | 0.635
O=C(O)/C=C/c1ccc(Cn2ccnc2)cc1 [Ozagrel] | 1.11
CCC(C)(C)C(=O)O[C@H]1C[C@@H](C)C=C2C=C[C@H](C)[C@H](CC[C@@H]3C[C@@H](O)CC(=O)O3)[C@H]21 [Simvastatin] | 3.15
CC1Cc2ccccc2N1NC(=O)c1ccc(Cl)c(S(N)(=O)=O)c1 (stereo not drawn) [Indapamide] | 1.31
CCN(CC)CCOC(=O)c1ccc(N)cc1 [Procaine] | 1.47
CC1(C)O[C@@H]2C[C@H]3[C@@H]4CCC5=CC(=O)C=C[C@]5(C)[C@@]4(F)[C@@H](O)C[C@]3(C)[C@]2(C(=O)CO)O1 [Triamcinolone Acetonide] | 1.32
CCCC(=O)Nc1ccc(OCC(O)CNC(C)C)c(C(C)=O)c1 (stereo not drawn) [Acebutolol] | 0.796
CC(=O)OCC(=O)NCCCOc1cccc(CN2CCCCC2)c1 [Roxatidine acetate] | 0.706
CCOC(=O)[C@H](CCc1ccccc1)N[C@@H](C)C(=O)N1[C@H](C(=O)O)C[C@@H]2CCC[C@@H]21 [Ramipril] | 0.628 ± 0.47
CN(C)CCOC(C)(c1ccccc1)c1ccccn1 (stereo not drawn) [Doxylamine] | 0.969
CCn1cc(C(=O)O)c(=O)c2ccc(C)nc21 [Nalidixic Acid] | 0.797
C#C[C@]1(O)CC[C@H]2[C@@H]3CCC4=Cc5oncc5C[C@]4(C)[C@H]3CC[C@@]21C [Danazol] | 0.557
